This is one part of a sample in which hits are shown more often than they occur.
Tgondii IFNg: inhibitors of Toxoplasma gondii growth with IFN-gamma; Toxoplasma gondii growth in IFN-gamma-treated host cells; stronger effect = lower value; activity change, negative = inhibition, % (no concentration beside the values); hit rate 3.8% among 69,000; in the data active = activity change below about -70%, passing the limit was not always enough;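 also: host cells are HeLa cells infected with Toxoplasma gondii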
* = called active by the depositor; ! = not confirmed by another sample.

What do the screens show for `O=C(NCCc1csc(-c2cccc(F)c2)n1)C(=O)Nc1ccccc1`?
Tgondii IFNg: -34

What do the screens show for `Cc1cc(C)n2nc(C(=O)NCC(C)(C)N3CCCCC3)nc2n1`?
Tgondii IFNg: 5

What do the screens show for `CN(C(=O)CCCN1CCOCC1)C1CCCc2ccccc21` (configuration not stated)?
Tgondii IFNg: 5

Results for OCCN1CCN(CCCN2c3ccccc3Sc3ccc(C(F)(F)F)cc32)CC1 ?
Tgondii IFNg: -97*!

How did COCCN1CCCC(O)(CN2CCCN(c3ncccn3)CC2)C1=O (configuration not stated) do in these assays?
Tgondii IFNg: -1

What do the screens show for `CC(C)CNC(=O)c1nc(-c2ccc(Cl)cc2)n2c1CCCCC2`?
Tgondii IFNg: -100*

What do the screens show for `CCCCC[C@H](CC(=O)NO)C(=O)N[C@H](C(=O)N1CCC[C@H]1CO)C(C)C`?
Tgondii IFNg: -77*

What do the screens show for `COc1cccc(-n2c(=O)c(C(=O)Nc3ccc(C)c(F)c3)c(O)c3cccnc32)c1`?
Tgondii IFNg: -15

Results for CSc1ccc(C2c3[nH]c4ccccc4c3CCN2C(=O)c2ccc(F)cc2)cc1 (configuration not stated) ?
Tgondii IFNg: -42

How did CN1[C@H]2CC[C@@H]1CN(C(=O)c1ccc(-n3cnnc3)cc1)CC2 do in these assays?
Tgondii IFNg: 3

What do the screens show for `CC1CCN(S(=O)(=O)c2ccc3c(c2)CCC(=O)N3CC(=O)NC2CCCCCCC2)CC1`?
Tgondii IFNg: 1

What do the screens show for `CSc1ccc(CNC(=O)c2nnn(Cc3nc(-c4ccc(C)cc4)oc3C)c2C)cc1`?
Tgondii IFNg: -48

What do the screens show for `COc1cccc(-c2ccc(NC(=O)CCc3c(C)nc(N)nc3C)cc2)c1`?
Tgondii IFNg: 84

What do the screens show for `CCCS(=O)(=O)N1CCC2(CC1)OC(C(=O)N1CCCC1)Cn1ccnc12` (configuration not stated)?
Tgondii IFNg: 1

Results for COc1cccc(CC(=O)N2CCC3(CC2)Nc2cc(OC)ccc2-n2cccc23)c1 ?
Tgondii IFNg: -34

What do the screens show for `CCCS(=O)(=O)N1C[C@H](OCc2ccccn2)[C@@H]2COC[C@@H]21`?
Tgondii IFNg: 108

What do the screens show for `Fc1ccccc1CN1CCC2(CC1)CC(OCc1ccncc1)CO2` (configuration not stated)?
Tgondii IFNg: 0

What do the screens show for `Cc1nc(C)n(CC(=O)N2CCC(C3CCCCN(CCc4ccccc4)C3=O)CC2)n1` (configuration not stated)?
Tgondii IFNg: 2

What do the screens show for `Cc1nc(N2CCCC(CO)(Cc3ccc(F)cc3)C2)c2ccsc2n1` (configuration not stated)?
Tgondii IFNg: -69

What do the screens show for `Cc1ccc2c(c1)NC1(CCN(S(=O)(=O)c3ccc(NC(=O)CC(C)C)cc3)CC1)c1cccn1-2`?
Tgondii IFNg: 26

How did COc1ccc(-c2nc(C)c(CCNC(=O)c3cccs3)s2)cc1 do in these assays?
Tgondii IFNg: inactive

How did Cc1[nH]n(-c2ccccc2)c(=O)c1N=Nc1c(C)n(C)n(-c2ccccc2)c1=O do in these assays?
Tgondii IFNg: -92*

How did CC(C)c1ccc(CNC(=O)CSc2cccc3cccnc23)cc1 do in these assays?
Tgondii IFNg: 11

Results for CCc1cc(C(F)(F)F)c2c(C3CCN(C(=O)c4cc(C(C)C)[nH]n4)CC3)noc2n1 ?
Tgondii IFNg: -76*

What do the screens show for `Cc1cc(S(=O)(=O)NCC(=O)N2CCn3cncc3C2)ccc1F`?
Tgondii IFNg: 13

How did COc1ccc(C(=O)NCCNc2nc(-c3ccncc3)cc3ncccc23)cc1OC do in these assays?
Tgondii IFNg: 15

Results for O=c1ccc2cc3ccoc3cc2o1 ?
Tgondii IFNg: 8

How did COC(=O)c1c(NCc2ccc3c(c2)OCO3)c2cccc(Cl)c2[nH]c1=O do in these assays?
Tgondii IFNg: 82

Results for CCn1c(=O)c(C(=O)Nc2ccccc2OC)c(O)c2ccccc21 ?
Tgondii IFNg: 70

How did COC(=O)c1c(NCc2cc(F)cc(F)c2)c2cccc(Cl)c2[nH]c1=O do in these assays?
Tgondii IFNg: -98*

Results for Cc1oc2c(O)c(O)ccc2c(=O)c1-c1ccccc1 ?
Tgondii IFNg: 43

What do the screens show for `CCC(C(=O)N1CC(c2cccnc2)C1)n1cccn1` (configuration not stated)?
Tgondii IFNg: 4

How did CCN1C(=O)CCC12CCC(NC(=O)c1cccn1C)CC2 (configuration not stated) do in these assays?
Tgondii IFNg: 185

What do the screens show for `Cc1ccc2c(c1C)-n1cccc1C1(CCN(S(=O)(=O)c3c(C)nn(C)c3C)CC1)N2`?
Tgondii IFNg: 13

Results for Cc1oc(C2CCN(C(=O)Nc3cc(F)cc(F)c3)CC2)nc1C(=O)N1CCCC1 ?
Tgondii IFNg: -28

Results for O=C(NNc1nc2cc(F)ccc2n2cccc12)c1cnccn1 ?
Tgondii IFNg: -81*

Results for Cc1c(N(C)C)c(=O)n(-c2ccccc2)n1C ?
Tgondii IFNg: 8

How did COc1ccc(NC(=O)c2nc(Nc3ccc(C)cc3)c3ccccc3n2)c(OC)c1 do in these assays?
Tgondii IFNg: -112*

What do the screens show for `O=C(Nc1nccs1)c1cccc(C2CCCN(C(=O)C3CCCCC3)C2)n1` (configuration not stated)?
Tgondii IFNg: -16

Results for O=C(c1ccco1)N1Cc2nccn2CC(COc2cccnc2)C1 (configuration not stated) ?
Tgondii IFNg: 0

What do the screens show for `CCCN(C)C[C@H]1Oc2cc(/C=C/c3ccccc3)ccc2S(=O)(=O)N([C@H](C)CO)C[C@H]1C`?
Tgondii IFNg: -92*

Results for CN1CCN(c2cc(C(=O)Nc3ccc(OCc4ccccc4F)cc3)ccn2)CC1 ?
Tgondii IFNg: -76*

Results for O=C(CCC1CCCC1)N1CCc2c([nH]c3ccccc23)C1c1ccc(Cl)cc1 (configuration not stated) ?
Tgondii IFNg: -106*

How did CCOC1CCC2(CCN(Cc3cnn(C)c3)CC2)c2ccccc21 (configuration not stated) do in these assays?
Tgondii IFNg: -13

How did COc1cccc([C@@H]2CCN(Cc3ccc(S(C)(=O)=O)cc3)C[C@H]2O)c1 do in these assays?
Tgondii IFNg: -6

How did Cc1ccc2nc(NC(=O)C(C)(C)C)[nH]c(=O)c2c1 do in these assays?
Tgondii IFNg: 239

Results for COc1cc2c(cc1OC)C(C)N(Cc1nc(-c3ccco3)oc1C)CC2 (configuration not stated) ?
Tgondii IFNg: 2

Results for O=C(c1csnn1)N1CCC2(CC1)CNc1ccccc12 ?
Tgondii IFNg: 215

What do the screens show for `O=C(CNC(=O)c1ccco1)Nc1cccc(-c2cn3cccnc3n2)c1`?
Tgondii IFNg: 15

Results for CCC(C)NC(=O)Cn1c(=O)c(S(=O)(=O)c2ccccc2)cc2cc(C)ccc21 (configuration not stated) ?
Tgondii IFNg: -8

How did C(=C/c1ccc2ccccc2n1)/c1ccc2c(c1)OCO2 do in these assays?
Tgondii IFNg: -94*

What do the screens show for `Cn1c(=O)c(C(=O)Nc2ccc(CN3CCCCCC3)cc2)nc2ccccc21`?
Tgondii IFNg: -20

How did CC1CCCCN1CCNC(=O)c1nc(-c2ccc(Cl)cc2)n2c1CCCCC2 (configuration not stated) do in these assays?
Tgondii IFNg: 6

Results for Cc1cccnc1NC(=O)CN1C(=O)CCc2cc(S(=O)(=O)N3CCC(C)CC3)ccc21 ?
Tgondii IFNg: -22

Results for Cc1ccccc1-c1ccc([C@H]2[C@H](CO)N3CCCCN(S(=O)(=O)Cc4ccccc4)C[C@@H]23)cc1 ?
Tgondii IFNg: -47

What do the screens show for `Cc1ccc(CNC(=O)Cn2ncc3c(N4CCN(c5ccccc5)CC4)ncnc32)cc1`?
Tgondii IFNg: -15

Results for Cc1nc([C@@H]2C[C@H]3CCN(Cc4ccc(C)s4)C[C@@H]3O2)no1 ?
Tgondii IFNg: 2

Results for O=C(Cn1c(=O)cc(C(=O)N2CCCCC2)c2ccccc21)Nc1cccc(C(F)(F)F)c1 ?
Tgondii IFNg: -18

Screening results: PubChem, Broad Institute
